Activity calls are given as the source filed them. Unless noted, no rule for the calls is given here.
Assays:
[1] = compounds binding Alexa647 anti-His antibody – biochemical, small-molecule microarray, 635 nm fluorescence, artefact control for SMM control protein annotation, primary screen (AID 1128); settings: higher = more signal;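 also: score merges feature fluorescence with signal-to-noise for each printed compound spot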
[2] = system: Human papillomavirus type 1a E7 protein (residues 1-88); assay: HPV1a E7 small-molecule binders, primary screen, biochemical, small-molecule microarray, residues 1-88, 635 nm (AID 1129); settings: small-molecule microarray binding, fluorescence 635 nm; higher = more signal
[3] = biological target: Focal adhesion kinase 1 (Homo sapiens) (UniProt Q05397); assay: PTK2 protein binding on printed compound slides – biochemical, small-molecule microarray, 635/667 nm fluorescence, BSA, DTT, primary screen (AID 1130); settings: 635 nm fluorescence, higher = more signal;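 also: composite of spot emission at 667 nm and signal to noise over triplicate slides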
Chain of Focal adhesion kinase 1 (Homo sapiens) (Q05397 whole entry, looked up): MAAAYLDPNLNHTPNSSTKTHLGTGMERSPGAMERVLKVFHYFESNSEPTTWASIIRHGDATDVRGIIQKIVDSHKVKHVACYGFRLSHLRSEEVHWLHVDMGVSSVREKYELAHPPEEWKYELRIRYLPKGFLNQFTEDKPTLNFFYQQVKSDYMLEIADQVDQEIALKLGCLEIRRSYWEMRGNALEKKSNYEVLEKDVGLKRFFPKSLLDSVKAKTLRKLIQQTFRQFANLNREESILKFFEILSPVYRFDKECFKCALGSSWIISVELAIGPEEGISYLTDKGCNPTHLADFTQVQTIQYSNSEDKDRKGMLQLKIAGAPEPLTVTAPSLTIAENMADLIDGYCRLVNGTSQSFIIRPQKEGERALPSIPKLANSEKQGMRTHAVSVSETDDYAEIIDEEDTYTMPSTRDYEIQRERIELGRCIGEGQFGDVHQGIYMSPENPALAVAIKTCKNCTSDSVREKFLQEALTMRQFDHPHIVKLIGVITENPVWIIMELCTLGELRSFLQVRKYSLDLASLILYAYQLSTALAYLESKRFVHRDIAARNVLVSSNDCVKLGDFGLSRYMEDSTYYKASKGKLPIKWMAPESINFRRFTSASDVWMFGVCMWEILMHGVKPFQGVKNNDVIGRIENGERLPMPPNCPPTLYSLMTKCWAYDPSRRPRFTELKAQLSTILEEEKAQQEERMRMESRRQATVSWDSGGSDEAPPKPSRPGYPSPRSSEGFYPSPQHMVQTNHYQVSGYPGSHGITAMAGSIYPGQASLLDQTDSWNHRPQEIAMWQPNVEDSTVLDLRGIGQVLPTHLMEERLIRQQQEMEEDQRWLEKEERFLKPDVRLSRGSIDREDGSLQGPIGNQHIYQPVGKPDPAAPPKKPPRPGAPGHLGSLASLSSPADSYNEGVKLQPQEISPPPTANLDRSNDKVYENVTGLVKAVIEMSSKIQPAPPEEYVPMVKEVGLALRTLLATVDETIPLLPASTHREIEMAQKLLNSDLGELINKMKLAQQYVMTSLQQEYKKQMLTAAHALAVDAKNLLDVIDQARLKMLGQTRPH

[4] = system: Fibrinogen (Alexa647-labelled); assay: Alexa647-fibrinogen binding to printed small molecules – biochemical, small-molecule microarray, 635/667 nm fluorescence, artefact control for SMM control-protein annotation, profiling panel (AID 1131); settings: fibrinogen-A647 binding fluorescence, higher = more signal;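 also: z-score merges 667 nm fluorescence with per-spot signal-to-noise over triplicate slides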
[5] = biological target: Follistatin (Homo sapiens) (UniProt P19883); assay: FST protein binding to printed compounds – biochemical, small-molecule microarray, 635/667 nm fluorescence, primary screen (AID 1132); settings: 635 nm fluorescence, higher = more signal
Chain of Follistatin (Homo sapiens) (P19883 whole entry, looked up): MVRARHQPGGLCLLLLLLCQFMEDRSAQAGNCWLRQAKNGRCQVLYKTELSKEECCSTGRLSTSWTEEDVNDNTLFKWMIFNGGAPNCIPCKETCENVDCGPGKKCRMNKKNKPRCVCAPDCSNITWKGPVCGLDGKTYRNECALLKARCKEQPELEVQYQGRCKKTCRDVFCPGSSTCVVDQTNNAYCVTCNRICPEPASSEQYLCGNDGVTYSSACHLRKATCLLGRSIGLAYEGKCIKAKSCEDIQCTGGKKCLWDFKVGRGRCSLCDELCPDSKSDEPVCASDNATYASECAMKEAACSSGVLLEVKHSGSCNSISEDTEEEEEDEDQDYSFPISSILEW

[6] = biological target: Fibroblast growth factor 2 (Homo sapiens) (UniProt P09038); assay: basic fibroblast growth factor binding to printed compounds – biochemical, small-molecule microarray, 635/667 nm fluorescence, primary screen (AID 1133); settings: FGF2, fluorescence 635/667, higher = more signal
Chain of Fibroblast growth factor 2 (Homo sapiens) (P09038 whole entry, looked up): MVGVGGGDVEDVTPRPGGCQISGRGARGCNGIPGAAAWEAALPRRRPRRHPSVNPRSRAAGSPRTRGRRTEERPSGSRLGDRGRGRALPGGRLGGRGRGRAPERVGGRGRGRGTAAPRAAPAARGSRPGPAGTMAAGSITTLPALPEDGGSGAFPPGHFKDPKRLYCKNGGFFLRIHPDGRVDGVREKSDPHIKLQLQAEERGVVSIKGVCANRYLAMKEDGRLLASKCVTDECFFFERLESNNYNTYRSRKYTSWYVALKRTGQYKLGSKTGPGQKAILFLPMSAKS

[7] = JC-1 mitochondrial potential readout, lung cancer cells – cell-based, A549, JC-1 fluorescence, basal, 24 h, 100 nL, profiling panel (AID 1138); settings: higher = more signal;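 also: A549 lung adenocarcinoma cells under basal conditions with no added stimulus; test concentration not given here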
Lefty1 = Lefty1 protein binding to printed compounds – biochemical, small-molecule microarray, 635/667 nm fluorescence, primary screen (AID 1139); settings: fluorescence 635/667, higher = more signal
[8] = system: wheat germ agglutinin (Triticum aestivum), Alexa647-labelled; assay: Alexa647-WGA lectin binding to printed small molecules – biochemical, small-molecule microarray, 635/667 nm fluorescence, artefact control for SMM control-protein annotation, profiling panel (AID 1140); settings: WGA-A647 binding, 635 nm fluorescence, higher = more signal;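 also: score merges 667 nm feature emission with signal to noise over triplicate slides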
[9] = biological target: Luciferin 4-monooxygenase (Photinus pyralis) (UniProt P08659); assay: inhibition of purified Photinus pyralis luciferase – biochemical, luminescence, purified enzyme, 2006 set, primary screen (AID 1141); settings: purified firefly luciferase, SteadyGlo luminescence, 30 min; higher = more signal, called active from +8 up or from −8 down;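 also: cell-free assay with purified firefly luciferase at 100 ng per well in PBS; test concentration not given here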
Chain of Luciferin 4-monooxygenase (Photinus pyralis) (P08659 whole entry, looked up): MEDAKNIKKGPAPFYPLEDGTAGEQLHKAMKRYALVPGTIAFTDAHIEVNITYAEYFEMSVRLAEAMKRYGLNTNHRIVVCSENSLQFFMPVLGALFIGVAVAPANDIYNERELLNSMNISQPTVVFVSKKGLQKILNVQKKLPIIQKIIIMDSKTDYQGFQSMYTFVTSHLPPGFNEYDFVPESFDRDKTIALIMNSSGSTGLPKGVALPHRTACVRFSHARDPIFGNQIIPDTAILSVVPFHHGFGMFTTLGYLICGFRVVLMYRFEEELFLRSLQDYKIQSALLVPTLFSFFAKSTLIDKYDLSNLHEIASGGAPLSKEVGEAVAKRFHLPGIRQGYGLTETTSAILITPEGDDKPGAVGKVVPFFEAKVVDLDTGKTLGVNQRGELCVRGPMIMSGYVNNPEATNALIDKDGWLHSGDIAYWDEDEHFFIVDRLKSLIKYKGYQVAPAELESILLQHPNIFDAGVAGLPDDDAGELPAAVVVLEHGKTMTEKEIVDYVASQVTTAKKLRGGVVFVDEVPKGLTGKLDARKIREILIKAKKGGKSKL

[10] = system: Wnt5a (protein binding on small-molecule microarray); assay: small molecules binding Wnt5a protein – biophysical, small-molecule microarray, 635/667 nm fluorescence, primary screen (AID 1142); settings: 635 nm fluorescence, higher = more signal;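 also: fluorescence read at 667 nm with signal to noise per printed feature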
[11] = ATP-based viability of Huh7 replicon cells – cell-based, CellTiter-Glo luminescence, basal, 48 h, cytotoxicity control for HCV replication inhibitor project, primary screen (AID 1143); settings: higher = more signal, called active from +8 up or from −8 down;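 also: Huh7 hepatoma cells carrying a hepatitis C replication reporter with no stimulus; test concentration not given here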
[12] = Pseudomonas biofilm growth suppression – PAO1 strain, BacTiter-Glo luminescence, LB-PBS, primary screen (AID 1144); settings: P. aeruginosa PAO1 biofilm, 12 h, higher = more signal
[13] = basal CRE-LacZ reporter activity in PC12 – cell-based, unstimulated, primary screen (AID 1145); settings: no forskolin, luminescence, 4.5 h, higher = more signal, called active from +8 up or from −8 down
[14] = forskolin-driven CRE-LacZ activity in PC12 – cell-based, CRE-LacZ reporter, forskolin-stimulated, primary screen (AID 1146); settings: luminescence, 4.5 h, higher = more signal, called active from +8 up or from −8 down;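 also: PC12 cells with 6xCRE LacZ reporter stimulated by forskolin 10 µM; beta-galactosidase reporter signal reflecting CREB driven transcription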
[15] = biological target: Streptavidin (Streptomyces avidinii) (UniProt P22629); assay: compounds binding control protein streptavidin – biophysical, small-molecule microarray, 635/667 nm fluorescence, artefact control for SMM compound annotation, primary screen (AID 1147); settings: higher = more signal;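 also: signal reflects streptavidin binding to arrayed compounds as a control protein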
Chain of Streptavidin (Streptomyces avidinii) (P22629 whole entry, looked up): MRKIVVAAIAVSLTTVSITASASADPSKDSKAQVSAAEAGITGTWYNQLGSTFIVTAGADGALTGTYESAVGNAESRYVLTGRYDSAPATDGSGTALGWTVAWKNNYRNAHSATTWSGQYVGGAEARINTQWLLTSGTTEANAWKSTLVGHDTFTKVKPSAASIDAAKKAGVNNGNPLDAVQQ

[16] = probe aInhba binding on compound microarray – biochemical, small-molecule microarray, 635/667 nm fluorescence, primary screen (AID 1148); settings: higher = more signal;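 also: score merges 667nm spot fluorescence with signal-to-noise for antibody binding to printed compounds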
Torsin-1A (Homo sapiens) [17] = biological target: Torsin-1A (Homo sapiens) (UniProt O14656); assay: TOR1A wild-type binding on microarray – cell lysate, small-molecule microarray, lysate, 635/667 nm, primary screen (AID 1149); settings: COS7 hTOR1A-WT lysate, 635 nm fluorescence, higher = more signal
Chain of Torsin-1A (Homo sapiens) (O14656 whole entry, looked up): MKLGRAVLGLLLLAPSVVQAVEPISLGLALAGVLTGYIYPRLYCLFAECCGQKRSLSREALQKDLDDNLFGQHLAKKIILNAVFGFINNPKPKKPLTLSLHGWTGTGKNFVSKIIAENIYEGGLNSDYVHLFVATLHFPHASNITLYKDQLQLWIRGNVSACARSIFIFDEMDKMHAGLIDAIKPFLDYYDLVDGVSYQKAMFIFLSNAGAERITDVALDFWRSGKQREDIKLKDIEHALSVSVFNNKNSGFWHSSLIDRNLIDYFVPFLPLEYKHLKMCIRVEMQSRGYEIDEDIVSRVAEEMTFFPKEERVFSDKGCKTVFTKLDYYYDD

Torsin-1A (Homo sapiens) [18] = biological target: Torsin-1A (Homo sapiens) (UniProt O14656); assay: torsin A mutant lysate binding on microarrays – cell lysate, small-molecule microarray, COS7 lysate, 635/667 nm fluorescence, primary screen (AID 1150); settings: COS7 hTOR1A mutant lysate, 635 nm fluorescence, higher = more signal;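 also: score pools 667 nm emission and signal to noise measuring lysate protein binding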
[19] = system: Sonic hedgehog protein (Shh); assay: Sonic hedgehog microarray binding compounds – biochemical, small-molecule microarray, 635/667 nm fluorescence, primary screen (AID 1151); settings: 635 nm fluorescence, higher = more signal;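 also: Shh protein binding to compounds spotted on small-molecule microarray slides; score combines spot fluorescence intensity with signal-to-noise across triplicate slides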

O=C1C[C@@H](O)[C@@H](O)[C@@H]2[C@@H]3C(=O)N(Cc4ccccc4)C(=O)[C@@H]3CC[C@H]12
composite z-score [1]: 0.0747 | composite z-score [2]: 0.467 | composite z-score [3]: 0.141 | composite z-score [4]: 0.872 | composite z-score [5]: 0.967 | composite z-score [6]: 0.347 | z-score [7]: -0.579 | composite z-score (Lefty1): 0.329 | composite z-score [8]: 0.565 | z-score [9]: 0.675 (inactive) | composite z-score [10]: 0.0217 | z-score [11]: -0.3 (inactive) | z-score [12]: -0.473 (inactive) | z-score [13]: -0.293 (inactive) | z-score [14]: -0.497 (inactive) | composite z-score [15]: 0.636 | composite z-score [16]: -0.0719 | composite z-score (Torsin-1A (Homo sapiens) [17]): 0.176 | composite z-score (Torsin-1A (Homo sapiens) [18]): 0.37 | composite z-score [19]: 0.718

CCc1cc2c(nc1CC)CCN(CCC(C)=NOC(C)CN1CCCCc3nc(C)c(C)cc31)C2 (stereo not given)
composite z-score [1]: 0.575 | composite z-score [2]: 1.18 | composite z-score [3]: -0.048 | composite z-score [4]: 0.874 | composite z-score [5]: 1.18 | composite z-score [6]: 0.557 | z-score [7]: 2.45 | composite z-score (Lefty1): 0.979 | composite z-score [8]: 0.439 | z-score [9]: -0.0579 (inactive) | composite z-score [10]: 0.393 | z-score [11]: -3.02 (inactive) | z-score [12]: 0.227 (inactive) | z-score [13]: 2.08 (inactive) | z-score [14]: 0.633 (inactive) | composite z-score [15]: 0.88 | composite z-score [16]: 0.0713 | composite z-score (Torsin-1A (Homo sapiens) [17]): 2.23 | composite z-score (Torsin-1A (Homo sapiens) [18]): 1.08 | composite z-score [19]: 1.58

CC(C)=NO[C@@H](C)c1cn([C@H](CO)Cc2ccccc2)nn1
composite z-score [1]: 0.554 | composite z-score [2]: 0.598 | composite z-score [3]: -0.17 | composite z-score [4]: 0.17 | composite z-score [5]: 0.238 | composite z-score [6]: 0.239 | z-score [7]: -0.0312 | composite z-score (Lefty1): 0.542 | composite z-score [8]: 0.237 | z-score [9]: -2 (inactive) | composite z-score [10]: 0.0949 | z-score [11]: -0.172 (inactive) | z-score [12]: -0.643 (inactive) | z-score [13]: 0.573 (inactive) | z-score [14]: -0.537 (inactive) | composite z-score [15]: 0.561 | composite z-score [16]: -0.0681 | composite z-score (Torsin-1A (Homo sapiens) [17]): 0.818 | composite z-score (Torsin-1A (Homo sapiens) [18]): 0.39 | composite z-score [19]: 0.469

C[C@H]1CC[C@@H](C(=O)O)N[C@@H]1c1ccc(C#Cc2ccccc2)cc1
composite z-score [1]: 1.53 | composite z-score [2]: 1.06 | composite z-score [3]: 0.454 | composite z-score [4]: 0.918 | composite z-score [5]: 1.07 | composite z-score [6]: 0.551 | z-score [7]: -2.02 | composite z-score (Lefty1): 0.608 | composite z-score [8]: 1.11 | z-score [9]: -9.82 (active) | composite z-score [10]: 0.177 | z-score [11]: -7 (inactive) | z-score [12]: 0.696 (inactive) | z-score [13]: 0.112 (inactive) | z-score [14]: -1.58 (inactive) | composite z-score [15]: 2.04 | composite z-score [16]: -0.0403 | composite z-score (Torsin-1A (Homo sapiens) [17]): 0.587 | composite z-score (Torsin-1A (Homo sapiens) [18]): 0.439 | composite z-score [19]: 1.53

CCN1C(=O)[C@H]2[C@@H]3C(=CC[C@H]2C1=O)C(=O)[C@H]1O[C@H]1[C@H]3O
composite z-score [1]: 1.21 | composite z-score [2]: 0.491 | composite z-score [3]: -0.204 | composite z-score [4]: 0.185 | composite z-score [5]: 1.21 | composite z-score [6]: 1.42 | z-score [7]: -0.923 | composite z-score (Lefty1): 1.39 | composite z-score [8]: 0.207 | z-score [9]: -0.415 (inactive) | composite z-score [10]: 0.116 | z-score [11]: -5.2 (inactive) | z-score [12]: 1.41 (inactive) | z-score [13]: 2.79 (inactive) | z-score [14]: 21.9 (active) | composite z-score [15]: 0.49 | composite z-score [16]: -0.183 | composite z-score (Torsin-1A (Homo sapiens) [17]): 0.734 | composite z-score (Torsin-1A (Homo sapiens) [18]): 0.348 | composite z-score [19]: 1.64

CC(C)[C@@H](OCc1ccccc1)[C@H](C)C=NOC[C@@H](O)[C@H]1O[C@@H]2OC(C)(C)O[C@@H]2[C@H]1O
composite z-score [1]: 2.33 | composite z-score [2]: 0.387 | composite z-score [3]: 0.137 | composite z-score [4]: 0.941 | composite z-score [5]: 0.214 | composite z-score [6]: 0.635 | z-score [7]: -0.958 | composite z-score (Lefty1): 0.768 | composite z-score [8]: 0.234 | z-score [9]: -0.587 (inactive) | composite z-score [10]: 0.332 | z-score [11]: 0.226 (inactive) | z-score [12]: 0.0464 (inactive) | z-score [13]: -0.408 (inactive) | z-score [14]: 0.307 (inactive) | composite z-score [15]: 1.61 | composite z-score [16]: -0.0695 | composite z-score (Torsin-1A (Homo sapiens) [17]): 0.298 | composite z-score (Torsin-1A (Homo sapiens) [18]): 0.284 | composite z-score [19]: 0.587

— PubChem BioAssay
